Our source for the PBM binding z-score values is the supplement of paper PMC6555819.

In this assay the test system is VDR:RXRa (NR concentration 270 nM, RXRa partner concentration 90 nM). As to the kind of experiment: PBM binding z-score (relative to random genomic background probes); higher = stronger binding; sequences stand for … in GC…GCGATTGACAGCGTAGAATGAAGG
The procedure:
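Protein-binding microarray (Agilent 4x180K custom design, double-stranded 60-nt probes: 5' GC cap, 34-nt variable region, 24-nt constant primer region; full probe sequence given). Purified or IVT nuclear receptor:RXRα heterodimers (3:1 NR:RXRα, mostly 270:90 nM) or homodimers were incubated for 1 h in PBS with 2% milk and no ligand, then detected with Alexa488 antibodies. Fluorescence from o1-orientation probes (~5 replicates averaged) was converted to z-scores against 500 random hg19 background probes. Variable regions are seed direct-repeat (DR0–DR5) sites, all their single-nucleotide variants and half-site ablations.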
Turning to CGAACGAGGTCATGAGTTGATAGCAAATGCCGAT, the PBM binding z-score was 5.57.

Take CCTCGGAGGACAGAAGGTCAAAGCTGTCCGCTTT: the PBM binding z-score was 2.84.

TATTCAGGGTCAAAGGCCAGAGTACGAATGTCGA gave a PBM binding z-score of 5.12.

Consider TCTCGGAGGACACTAAAGGTCAGAGCTCGACATC, for which the PBM binding z-score worked out at 3.2.

On to TAGCCTAGGTCATGCGGGACAGTATAGTGTCGGC, for which the PBM binding z-score was 3.48.

The sequence AGAATGAGGTTACTAAAGATCAGGGAAACGCTTG registered a PBM binding z-score of 0.79.

As for GCTGCGAGGTCAACTGATGGTCAGCTAAAGCTCG, the PBM binding z-score is 5.48.

Sequence TAGCCTAGGTCATGCGGGCCAATATAGTGTCGGC yielded a PBM binding z-score of 3.64.

CGTCCAAGGTCATATGAGGTCAGTGAAGACAGAT returned a PBM binding z-score of 7.19.

With TAGCCTAGGTTATGGGCCAGTATACCACGCGAAC, the PBM binding z-score was -0.0238.

Regarding CAGCATAGGTCAGGGCCAGTATAGGAGGAACGTT, the PBM binding z-score was 1.4.

As to AGAATGAGGTCACCAAAGATCAGGGAAACGCTTG, the PBM binding z-score stood at 5.55.

Turning to CGTCCAAGGTCAGCGGGTCAGTGAAAGCGACGTG, the PBM binding z-score was 4.57.

On to TCTGCTAGGTCAACGTTGGTCAGCTAATCTGCTA, for which the PBM binding z-score was 1.46.

Take CGTCAAAGATCAAGGTAACGTAACAGAAAGCAGC: the PBM binding z-score was -0.129.

In turn, TAGCCTAGGTCATGGGCCAGTGTACCACGCGAAC gave a PBM binding z-score of 2.18.

As to ACTCGGATGACAAAGGTCAGAGCTACGCCAGTGA, the PBM binding z-score was 3.14.

In the case of TGTCAAAGTTCAAAGGTGACGTAAGTATCCACAC, the PBM binding z-score came out at 5.65.

With AATAAAGGGTCATCGTAGGCCAGAGTACGCACAG, the PBM binding z-score amounted to 5.33.

On to TATAAAGGGTCAAAGGCCAGAGTACGAATGTCGA, for which the PBM binding z-score was 4.86.

CAAACCAGGTCAAGAGGTCAAAGTCCGCTTCCCG gave a PBM binding z-score of 6.45.

Turning to CCTTAAGGGTCACGAGGTTATAGCACGACGAGCG, the PBM binding z-score turned out to be 6.02.

CGTCAAAGTTCAAGGTCACGTAACAGAAAGCAGC registered a PBM binding z-score of 5.84.

With CGAACTAGGTCATTGACAGGACAGTGGATAGTAA, the PBM binding z-score stood at 2.15.

As for CTCGAAAGGTCATGCTCAGGTGAGTATACCAAAC, the PBM binding z-score came out at 5.69.

Regarding TAGCCTAGGTCGTTCAGGGGCCAGTATAGAAAGC, the PBM binding z-score was 0.798.

For the sequence CCTAGTTGGTCAAGGTCACACCCGCTATAGGTAC, the PBM binding z-score worked out at 3.99.

CCTACTGGGCCAAAGGTGATTGATTCCAATGCTC gave a PBM binding z-score of 0.0696.

In the case of CCTACTGGGCCACGAAAGGCCATTGATTCAGTGA, the PBM binding z-score was -0.147.

Turning to CCTTAGGGGTCAAGGTTATAGCACGGGTGGTACG, the PBM binding z-score was determined as 6.11.

The sequence ATCGAAAGGTCGACCAGGTGAGTATACACCGTTT returned a PBM binding z-score of 3.73.

Turning to AGTCAAAGTGCATCTAGGTAACGTAAGATATGCT, the PBM binding z-score turned out to be 0.567.

With CGTCCAAGGTCAATGCTAGATCAGTGAAAGCATT, the PBM binding z-score was 3.51.

As for TCTTGTAGATCGATAGAGGTTAAGAAAGTGCGCT, the PBM binding z-score amounted to 1.45.

TTACCAAGGTGAACGGTCGTTGATGCACGCCTTG displayed a PBM binding z-score of 0.0102.

For the sequence CCTTACGGGTCACGAGGTTGTAGCACGACGAGCG, the PBM binding z-score came to 5.26.

Regarding CAAACTAGGTCACAAAAGGTCAAAGTCGAATGAC, the PBM binding z-score was 6.51.

TAGCCTAGGTCATTCAGGGGCCAGCATAGAAAGC had a PBM binding z-score of 2.97.

In turn, AGAATGGGGTTATACGTAGATCAGGGAAGAAAGT displayed a PBM binding z-score of 3.03.

On to ATTTGTAGGTTACATCCGGGTCATTCAGGCTATG, for which the PBM binding z-score turned out to be 4.68.
